Screens: PubChem, Broad Institute
CD40 NFkB inh: inhibitors of CD40-induced NF-kB signaling, primary screen, BL2 cells, luciferase reporter, single point; AID 1053188, 2014; inhibition, % at 10 µM; 83,000 compounds, 0.94% hits; CD40L-induced, 4 h;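 active = mean inhibition of at least 50% with a set share of replicates also reaching that level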
Of the large screens only hits and unclear results are named; the others gave an inactive call; ! = not active in a repeat; [ ] = remark or other dose. Shown is part of a subset that was picked to be rich in hits.

CSC1SCC2C(=O)N(C)C(C(C)C)C(=O)OCC(NC(=O)c3cnc4ccccc4n3)C(=O)NC(C)C(=O)N(C)C1C(=O)N(C)C(C(C)C)C(=O)OCC(NC(=O)c1cnc3ccccc3n1)C(=O)NC(C)C(=O)N2C (centres undefined)	CD40 NFkB inh 91.6
CC(C)NC(=O)N1[C@H](C#N)[C@H](c2ccc(C#CC3CCCCC3)cc2)[C@@H]1CO	none
CO[C@@H]1CN(C)C(=O)c2cc(NC(=O)c3cc(C)on3)ccc2OC[C@@H](C)N(C(=O)C2CC2)C[C@H]1C	none
O=C(C[C@@H]1CC[C@@H]2[C@H](COC[C@@H](O)CN2CCC(F)(F)F)O1)NCc1ccc(Oc2ccccc2)cc1	none
O=C(C[C@@H]1C[C@@H]2c3cc(NS(=O)(=O)c4ccc(F)cc4)ccc3O[C@@H]2[C@H](CO)O1)NCCN1CCCCC1	none
COCC(=O)N1CC2(C1)CN(Cc1ccccc1F)[C@H](CO)c1[nH]c3cc(OC)ccc3c12	none
O=C([C@H]1[C@H](CO)[C@H]2Cn3c(cccc3=O)[C@@H]1N2CC1CCCC1)N1CCOCC1	none
Nc1nc(N)c2cc(Sc3ccc(Cl)cc3)ccc2n1	none
CCc1cnc(N2[C@H](C#N)[C@@H](c3ccc(C#Cc4ccccc4F)cc3)[C@H]2CO)s1	none
Cc1ccc(-c2ccc(C3[C@@H]4CN(C(=O)Nc5ccc(C(F)(F)F)cc5)C[C@H]3N4)cc2)cc1 (some centres undefined)	none
C[C@H](CO)N1C[C@H](C)[C@H](CN(C)S(=O)(=O)c2ccc3c(c2)OCCCO3)OCc2cn(nn2)CCCC1=O	none
Cc1ccccc1S(=O)(=O)N1[C@H](C#N)[C@@H](c2ccccc2-c2cccc(F)c2)[C@@H]1CO	none
O=C(Nc1cccc(S(=O)(=O)N2CCCCC2)c1)c1cccs1	none
O=C(C1CCCC1)N1C[C@@H]2N[C@H](C1)C2c1ccc(/C=C/c2ccccc2)cc1 (some centres undefined)	CD40 NFkB inh 48.8!
C/C=C/c1ccc([C@@H]2[C@@H](C#N)N(c3ncc(CC)s3)[C@@H]2CO)cc1	none
COc1ccc(NC(=O)N(C)C[C@@H]2OCCCC[C@@H](C)Oc3ccc(NC(=O)c4ccncc4)cc3C(=O)N([C@H](C)CO)C[C@H]2C)cc1	none
COc1ccc(C(=O)CCN2CCc3cc(OC)c(OC)cc3C2)cc1	CD40 NFkB inh 50
O=C(Nc1ccc(C(F)(F)F)cc1)N1C[C@@H]2N[C@H](C1)C2c1ccc(-c2cccc(F)c2)cc1 (some centres undefined)	CD40 NFkB inh 69.7
CCCCC(C)Sc1nc2c([nH]1)c(=S)n(C)c(=O)n2C (centres undefined)	none
CS(=O)(=O)N1C[C@@H]2C(c3ccccc3)[C@H](C1)N2Cc1ccc(F)cc1 (some centres undefined)	none
O=C(CN1C(=O)c2ccccc2S1(=O)=O)Nc1ncc(Cl)cc1Cl	CD40 NFkB inh 56
CCCn1c(NC(=O)c2cccc(S(=O)(=O)N3CCCC3)c2)nc2ccccc21	CD40 NFkB inh 89.6
O=C(Nc1ccccc1F)N1CCCCN2[C@H](CO)[C@H](c3ccc(/C=C/c4ccccc4)cc3)[C@H]2C1	CD40 NFkB inh 89[25 µM]
N#C[C@H]1[C@H](c2ccc(C#Cc3ccc(F)cc3)cc2)[C@H](CO)N1C(=O)C1CCCC1	none
O=C(N[C@H]1CC[C@H](CCNC(=O)C2CCCC2)O[C@H]1CO)c1ccccn1	none
CC(C)C#Cc1ccc([C@@H]2[C@@H](C#N)N(C(=O)c3ccccn3)[C@@H]2CO)cc1	none
CCCC#Cc1ccc2c(c1)[C@@H]1[C@@H](CCN1S(=O)(=O)c1ccccc1C)[C@@H](CO)N2	none
CNC[C@H]1OCCCC[C@@H](C)Oc2ccc(N)cc2C(=O)N([C@@H](C)CO)C[C@H]1C	none
CC(C)CC#Cc1ccc([C@@H]2[C@H](CO)N3C(=O)CN(C(=O)c4ccccn4)C[C@@H]23)cc1	none
O=C(C[C@@H]1CC[C@H]2[C@@H](COC[C@@H](O)CN2Cc2cc(F)ccc2F)O1)NCc1ccc(Oc2ccccc2)cc1	CD40 NFkB inh 51[25 µM]
COc1ccc(NC(=O)N2C[C@@H]3N[C@H](C2)C3c2ccc(-c3cccc(F)c3)cc2)cc1 (some centres undefined)	none
CN1c2ccc(-c3ccccc3)cc2[C@H]2[C@H](CCN2C(=O)NC2CCCCC2)[C@@H]1CO	none
Cc1cc(N)c2ccccc2n1	none
N#C[C@H]1[C@@H](c2ccc(C#CC3CC3)cc2)[C@@H](CO)N1C(=O)Nc1ccc(F)cc1	none
CCCc1c(C(=O)OCC)[nH]c2c1C(=O)CCC2	none
CCc1nnc(NC(=O)C2Cc3ccccc3CN2S(=O)(=O)CC)s1 (centres undefined)	none
COc1cccc(C#Cc2ccc3c(c2)[C@H]2[C@H](CCN2S(=O)(=O)c2cccc(OC)c2)[C@H](CO)N3)c1	none
O=C(Nc1cccc(N2C(=O)C=CC2=O)c1)c1cccs1	CD40 NFkB inh 99
C/C=C/c1ccc(C2[C@H]3CNC[C@@H]2N3C(=O)Nc2ccccc2Cl)cc1 (some centres undefined)	none
Cc1noc(C)c1NC(=O)N(C)C[C@@H]1OCCCC[C@H](C)Oc2ccc(NC(=O)Nc3ccc(C(F)(F)F)cc3)cc2C(=O)N([C@H](C)CO)C[C@@H]1C	none
O=C(C[C@@H]1C[C@@H]2c3cc(NC(=O)Nc4ccccc4F)ccc3O[C@@H]2[C@@H](CO)O1)NC1CCCCC1	none
COc1ccc(C#Cc2ccc([C@@H]3[C@H](CO)N4CCCCN(C(=O)Nc5cccc(F)c5)C[C@@H]34)cc2)cc1	CD40 NFkB inh 68[25 µM]
N#Cc1c(-c2ccco2)cc(-c2cccnc2)nc1N	none
C[C@H](CO)N1C[C@H](C)[C@@H](CN(C)C)Oc2ccc(NC(=O)CCCN(C)C)cc2CC1=O	none
CN(C(=O)Nc1ccc(S(=O)(=O)N(C)C)cc1)C1CCCCC1	none
CO[C@@H]1CC[C@@H]2CCOc3c(C#N)cccc3C(=O)N(C)C[C@@H](c3ccccc3)CC(=O)N(C)C[C@@H]1O2	none
O=C(/C=C/c1ccccc1)CC(O)(c1ccccc1)C(F)(F)F (centres undefined)	none
O=C(C[C@@H]1CC[C@H]2[C@@H](COC[C@H](O)CN2Cc2cc(F)ccc2F)O1)NCc1ccc(Oc2ccccc2)cc1	none
O=S(=O)(c1ccccc1)N1CCCCN2[C@H](CO)[C@@H](c3ccc(-c4ccccc4F)cc3)[C@@H]2C1	none
N#Cc1ccc(-c2ccc(C3[C@@H]4CN(C(=O)c5cccnc5)C[C@H]3N4)cc2)cc1 (some centres undefined)	none
COCCNC(=O)c1cc2c(c(-c3cccc(C4=CCCCC4)c3)n1)[C@H](CCO)N([S@@](=O)C(C)(C)C)C2	none
CC(C)NC(=O)N1[C@H](CN(C)C(=O)c2ccccc2)[C@@H](c2ccccc2)[C@@H]1CO	none
Cc1noc(C)c1S(=O)(=O)N(C)C[C@H]1Oc2ccc(NS(=O)(=O)c3cn(C)cn3)cc2CC(=O)N([C@@H](C)CO)C[C@@H]1C	none
CC(C)(C)S(=O)N1Cc2cc(C(=O)NCCCN3CCOCC3)nc(-c3cccc(-c4cccc(F)c4)c3)c2[C@H]1CCO (some centres undefined)	none
C[C@@H]1CN([C@H](C)CO)C(=O)c2ccccc2-c2ccccc2CO[C@@H]1CN(C)CC1CC1	none
O=C(c1ccccn1)N1C[C@H]2[C@@H](c3ccccc31)[C@@H](CO)N2C(=O)Cc1ccccc1	none
CCS(=O)(=O)N1Cc2ccccc2CC1C(=O)Nc1nc2ccccc2s1 (centres undefined)	CD40 NFkB inh 61
N#C[C@@H]1[C@@H](c2ccc(C#Cc3ccccc3F)cc2)[C@H](CO)N1C(=O)C1CCCC1	none
COc1ccc(CN(CCC(c2ccco2)C(C)C)C(C)=O)cc1OC (centres undefined)	none
O=C(C[C@@H]1CC[C@@H]2[C@H](COC[C@H](O)CN2Cc2cc(F)ccc2F)O1)NCc1ccc(Oc2ccccc2)cc1	CD40 NFkB inh 63[25 µM]
